Results as given in PubChem BioAssay AID588856 (National Center for Advancing Translational Sciences (NCATS), 2011).
Hit rate of the full screen: of about 410,000 compounds, about 3,100 (0.76%) were called active. A call without a number means that no potency is given here. The call rests on the fitted dose curve; in most records, active means well fitted cell-killing curve with a large enough effect; inactive means no such curve, though single readings can be large or run the other way. This excerpt belongs to a sample that is enriched for actives.

assay: qHTS for Inhibitors of TGF-b: Cytotox Counterscreen; details: HepG2 CAGA-GFP viability, ATP luminescence, 18 h; series mostly up to 46.1 µM
Method in brief: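 CellTiter-Glo luminescence gave cytotoxicity after 18 hours at 37 degrees C. The cells were HepG2 CAGA-GFP in 1% FBS DMEM, stimulated with 500 pg/mL TGF-beta after compound addition. %Activity was normalised to no-cell wells (complete cell-killing) and DMSO (no toxicity), and curves were fitted and classified.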
Potency means the concentration at half of the fitted maximal effect.

| Compound | Potency |
| --- | --- |
| CNC[C@H](CC1CCCCC1)NC[C@H](NCCC1CCCC1)[C@H](C)O | 15.8 µM (active) |
| NC(=O)Nc1ccc(/C=C/c2ccnc3ccccc23)cc1 | inactive |
| Fc1ccc(-c2nc(Nc3cccc(Cl)c3)nc3c2COc2ccccc2-3)cc1 | inactive |
| Cn1nnnc1SCc1cc(=O)[nH]c2ccccc12 | inactive |
| c1ccc2c(CCN3CCNC[C@H]3Cc3cccc4ccccc34)cccc2c1 | 12.6 µM (active) |
| CCCCN1C(=O)c2[nH]nc(-c3ccccc3O)c2C1c1cccc(OCc2ccccc2)c1 (stereo unspecified) | 14.1 µM (active) |
| Cc1cc(OC(C)C(=O)Nc2sc3c(c2C(N)=O)CCCC3)ccc1Cl (stereo unspecified) | inactive |
| CCC1CCCCN1Cc1c(O)ccc2c(=O)c(Oc3ccccc3Cl)c(C(F)(F)F)oc12 (stereo unspecified) | inactive |
| CCOc1cccc(C(=O)Nc2nnc(S(=O)(=O)N(C)c3ccc(C)cc3)s2)c1 | inactive |
| Cc1oc(-c2ccccc2F)nc1CN1CCC(C(=O)NCCc2ccc(Cl)cc2)CC1 | inactive |
| C=C1CCN(Cc2ccc(OC)cc2)S(=O)(=O)c2ccccc21 | inactive |
| Cc1cccc(N2CCN(C(=O)c3cc4c(=O)[nH]c5ccccc5c4n3C)CC2)c1C | inactive |
| NC(N)=N/N=C/c1ccc(OCc2ccc(Cl)cc2Cl)cc1 | 14.1 µM (active) |
| Cc1ccc(S(=O)(=O)N(C)C)cc1NC(=O)c1ccccc1Br | inactive |
| COc1ccc(CC(N)c2csc(NC(=O)NC(c3ccccc3)c3ccccc3)n2)cc1 (stereo unspecified) | 12.6 µM (active) |
| CCn1cc(CN2CCC(C(=O)Nc3cccc(-c4cccc(Cl)c4)c3)CC2)c(C)n1 | 12.6 µM (active) |
| COC(=O)c1ccc(NC(=O)CN(c2ccc(C)cc2)S(=O)(=O)c2c(C)n[nH]c2C)cc1 | inactive |
| O=C(NC(c1ccc(-c2ccccc2)cc1)c1cnccn1)C1CCN(CCOc2ccc(Cl)cc2Cl)CC1 (stereo unspecified) | inactive |
| CCOc1ccc(C(=O)Nc2ccc3nc4c(c(Nc5ccccc5OC)c3c2)CCCC4)cc1 | inactive |
| Cc1ccc(Cl)cc1NC(=O)/C(C#N)=C\c1cn(Cc2ccc(F)cc2)c2ccccc12 | inactive |
| O=C(N[C@@H]1C/C=C\C[C@@H](CC(=O)N(CCO)Cc2ccccc2)C(=O)N[C@H](Cc2ccccc2)COC1=O)OCC1c2ccccc2-c2ccccc21 | inactive |
| COc1ccc(C(CCN2CCOCC2)c2c(OC)cc(OC)c3c2OC(=O)CC3c2ccc(OC)cc2)cc1 (stereo unspecified) | inactive |
| CN(C)CCCN(C(=O)c1ccc(S(=O)(=O)N2CCCCCC2)cc1)c1nc2ccc(Br)cc2s1 | 22.4 µM (active) |
| Cc1ccc2nc(NC(=O)c3nc(SCc4ccccc4F)ncc3Cl)sc2c1 | inactive |

| Compound | Potency |
| --- | --- |
| C(=Nc1ccc(/C=C/c2ccnc3ccccc23)cc1)Nc1ccc(/C=C/c2ccnc3ccccc23)cc1 | inactive |
| COc1cccc(CNc2nc(NCc3ccccc3OC)nc3ccsc23)c1 | 11.2 µM (active) |
| O=C(/C=C/c1ccccc1)Nc1cc(-c2nc3cc(Cl)ccc3o2)ccc1Cl | inactive |
| Cc1ccc(SCC(CC(C)C)N2CCN(CCc3ccccc3)CCC2=O)cc1 (stereo unspecified) | inactive |
| S=C(NCCCc1cnc[nH]1)NCCCN(Cc1ccc(Cl)c(Cl)c1)c1ccc(Br)cn1 | 10 µM (active) |
| CCCCCCCCCCOC(=O)Cn1c(COc2cccc(OC)c2)[n+](C)c2ccccc21 | 20 µM (active) |
| O=C(N/N=C/c1cccc2cccnc12)[C@H]1C[C@@H]1c1ccccc1 | inactive |
| Cc1ccc(-c2nc(S(=O)(=O)c3ccc(C)cc3)c(N3CCCCCC3)o2)cc1 | inactive |
| COc1cccc(CN(C)CC(O)COC(c2ccccc2)c2ccccc2C)c1 (stereo unspecified) | inactive |
| CCOc1ccccc1N(CC)C(=O)Nc1cn(C)c(=O)c2ccccc12 | inactive |
| Cc1ccc(Cn2cnc3c(cnn3C(C)(C)C)c2=O)c(F)c1 | inactive |
| CCCOc1ccc(NC(=O)CC2C(=O)N(c3ccccc3)C(=O)N2Cc2ccco2)cc1 (stereo unspecified) | inactive |
| CSc1nc(-c2ccccc2)nc(C(Cl)Cl)n1 | 5.01 µM (active) |
| CN(C)c1ccc(/C=c2\[nH]c(=O)/c(=C/c3ccc(N(C)C)cc3)[nH]c2=O)cc1 | inactive |
| CCOc1ccc(OCC)c(NC(=O)c2cc(C)nc3c2c(C)nn3-c2cccc(Cl)c2C)c1 | inactive |
| O=C(c1cccc(Br)c1)N1CCN(Cc2cc(=O)n3nc(-c4ccccc4)sc3n2)CC1 | inactive |
| O=C(CC(O)(C(F)(F)F)C(F)(F)F)Nc1ccc(Cl)c(Cl)c1 | 10 µM (active) |
| COc1ccc(N2CCN(CCNC(=O)c3nnc(Cc4c(F)cccc4Cl)o3)CC2)cc1 | inactive |
| CCOC(=O)c1c(SCC(=O)Nc2cccc(C)c2C)nc(=O)[nH]c1C | inactive |
| Cc1cccc(NS(=O)(=O)c2ccc(-c3cnc(C4CC4)o3)cc2)c1 | inactive |
| O=C(CSc1nnc(-c2ccncc2)n1-c1ccccc1)Nc1ccc(Cl)c(Cl)c1 | inactive |
| COC(=O)c1ccc(Cn2c(SCC(=O)N(C)c3ccccc3)nc3ccccc32)cc1 | inactive |
| CCn1c(SCC(=O)N/N=C/C=C/c2ccccc2[N+](=O)[O-])nnc1-c1ccccc1 | inactive |
| COc1ccc(CC(=O)NCc2nnc(SCC(=O)Nc3ncc(C)s3)n2C)cc1 | inactive |

| Compound | Potency |
| --- | --- |
| Cc1ccc(Oc2ccc3c(c2)C(=O)N(c2cccc4cccnc24)C3=O)cc1 | inactive |
| Nc1nc(N)c(N=O)c(N)n1 | inactive |
| O=[N+]([O-])c1c(NCCO)cc(Sc2nc3ccccc3s2)c2nonc12 | 15.8 µM (active) |
| Cc1cccc(CSc2nc3ccncc3n2Cc2ccc(C(=O)O)cc2)c1 | inactive |
| O=C(CC1Nc2ccccc2NC1=O)Nc1ccccc1 (stereo unspecified) | 12.6 µM (active) |
| Cc1ccc(-c2cn3c(n2)sc2cc(C(=O)NCc4cccs4)ccc23)c(C)c1 | inactive |
| Cc1csc[n+]1CCC1CCCCC1 | inactive |
| COc1ccc(-c2c(C#Cc3ccccc3)c3ccccc3n2C)cc1 | inactive |
| COC(=O)c1cc(NC(=O)c2cnc(SC)nc2-c2ccccc2)cc(C(=O)OC)c1 | inactive |
| O=S(=O)(N1CCOCC1)N1CCN(c2ccccc2F)CC1 | inactive |
| CN(C)C1=NC[C@H](Cc2ccccc2)N1CCc1ccc(F)cc1 | inactive |
| COc1ccc(/C=C/c2noc(-c3ccccc3O)n2)cc1OC | inactive |
| COc1ccc2c(c1)c(=O)c(C(=O)c1ccccc1)cn2CC(=O)Nc1ccc2c(c1)OCCO2 | inactive |
| COc1ccc(CCNC(=O)c2cc(=O)c3c(C)cc(C)cc3o2)cc1OC | inactive |
| Cc1ccc(Nc2ccccc2N)cc1 | inactive |
| Cc1ccc(C(=O)CC2(O)C(=O)N(CCc3ccccc3)c3ccc(Br)cc32)cc1 (stereo unspecified) | inactive |
| Brc1nc2ncnc(NCc3ccco3)c2[nH]1 | inactive |
| CCc1ccc(OCC(O)CN2CCN(CCO)CC2)cc1 (stereo unspecified) | inactive |
| COc1ccc(C(CCN(Cc2ccc(OC)c(OC)c2)C(=O)CCl)c2ccccc2)cc1 (stereo unspecified) | 11.2 µM (active) |
| O=C(CC(NCc1cccnc1)C(=O)O)Nc1ccc(O)cc1 (stereo unspecified) | inactive |
| O=C(NCCN1CCN(Cc2ccccc2)CC1)c1cc2c(=O)[nH]c3ccccc3c2s1 | inactive |
| CCN(CC)c1nc(C#N)nc(OC)n1 | inactive |
| CN(C)S(=O)(=O)c1ccc(C(=O)N(Cc2cccnc2)c2nc3c(F)cc(F)cc3s2)cc1 | inactive |
| Cc1cccc(OCC(O)CN2CCN(S(=O)(=O)c3ccc(C)cc3C)CC2)c1 (stereo unspecified) | inactive |

| Compound | Potency |
| --- | --- |
| CCOCCn1ccc2c(OCC(=O)NCc3ccc(C)cc3)cccc2c1=O | inactive |
| CCCNC(=O)C(CC)n1nc(CC)n2c(cc3oc(C)cc32)c1=O (stereo unspecified) | inactive |
| CSc1ccccc1-c1nnc(NC(=O)c2ccc3c(c2)OCCO3)o1 | inactive |
| COC(=O)c1sc(-c2ccc(C(C)(C)C)cc2)cc1NC(=O)/C=C/C(=O)O | 7.08 µM (active) |
| Cc1cccc(Nc2nc(C)nc(N)c2S(=O)(=O)c2ccccc2)c1 | inactive |
| COc1ccc(CN2CCC(=O)c3ccccc3S2(=O)=O)cc1 | inactive |
| O=C(O)c1ccc(Nc2nc(-c3ccccc3)c3cc(Br)ccc3n2)cc1 | inactive |
| CCCN1C(=O)C(O)(CC(=O)c2ccc(CC)cc2)c2cc(Br)ccc21 (stereo unspecified) | inactive |
| CCCN(CCC)CCNC(=O)Cn1cnc2sc(C)c(S(=O)(=O)N3CCC(C)CC3)c2c1=O | inactive |
| NC(c1csc(NC(=O)Nc2cccc(C(F)(F)F)c2)n1)C1CCCCC1 (stereo unspecified) | 8.91 µM (active) |
| COc1ccc(CCNC(=O)c2cnc3sc(N4CCCCCC4)nn3c2=O)cc1OC | inactive |
| COc1ccc(-c2onc(C)c2C)cc1S(=O)(=O)NCCc1ccccc1 | inactive |
| O=C(CSc1cccc2cccnc12)N/N=C/c1cccnc1 | 7.08 µM (active) |
| CCOc1ccc(-c2nonc2NC(=O)c2oc3ccc(C)cc3c2C)cc1OCC | inactive |
| O=C(O)c1ccc(Cn2c(SCc3ccc(F)cc3)nc3ccncc32)cc1 | inactive |
| Cc1ccc(CCNC(=O)c2ccc(CS(=O)(=O)Cc3cccc(C)c3)o2)cc1 | inactive |
| COCCCNC(=O)c1c(NC(=O)c2cc(=O)c3cc(C)c(C)cc3o2)sc2c1CCCC2 | inactive |
| Cc1ccc(N(Cc2cc(=O)[nH]c3ccccc23)C(=O)CCl)cc1 | 17.8 µM (active) |
| CCn1cc(C(=O)NCCc2ccccc2)c(=O)c2cc(S(=O)(=O)N3CCCCCC3)ccc21 | inactive |
| CCc1nc2ccc(C(=O)N(C)CCN(C)C)cn2c1N(CC)CCOC | inactive |
| O=C(Cn1c(=O)nc(-c2ccccc2)c2cc(Cl)ccc21)NCc1ccc(Cl)cc1 | inactive |
| CCN1/C(=C\c2ccc3ccccc3[n+]2CC)Sc2cc(C)ccc21 | 11.2 µM (active) |
| Cc1c(CCO)sc[n+]1CC(=O)c1ccc2ccccc2c1 | inactive |
| COc1ccc(N(CC(=O)N/N=C/c2cccs2)S(=O)(=O)c2ccc(OC)c(OC)c2)cc1 | inactive |
